High-throughput results as filed in PubChem.
CHX counter-1: counter-screen hit for Shiga toxin inhibitors, cycloheximide | cell reporter, cycloheximide protein synthesis inhibition counterscreen | max response, % | 12% of 300,000 active; in the data active means max response mostly above about 13%, no sharp cut-off; inactive means mostly below about 14%; further: read at 38.3 µM for the half of the compounds with a filed dose; 0% is about no effect
SARS PLP yeast: inhibitors of SARS-CoV papain-like protease in yeast | Potency, µM (doses to about 32.9 µM), inactives show at the highest dose activity, positive = growth rescue, actives largely listed as activators | S. cerevisiae expressing SARS-CoV PLpro, growth rescue | AID 485353 | 0.19% of 330,000 active; further: potency means the concentration at half of the fitted maximal effect; 0% is about no effect; nearly all actives have a fitted effect of over 55% in size
Tb PYK inh: T. brucei pyruvate kinase inhibition; Q57TT1; TbPYK enzyme, Kinase-Glo Plus ATP luminescence, 45 min; Potency, µM (top dose mostly 76.8 µM), for inactives: at the highest dose activity, negative = inhibition, usual class: inhibitors; 0.12% of 410,000 active; active means well fitted curve in the direction sought with a large enough effect; inconclusive means small, poorly fitted or top-dose-only effect, or another doubt; inactive means no such curve, though single readings can be large; an effect the other way counts as inactive or inconclusive; further: potency means the concentration at half of the fitted maximal effect; on the % scale 0 is the no-effect control and ±100 the full control effect; nearly all actives have a fitted effect of over 50% in size
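ADP (130 uM final) triggers the TbPYK reaction after compound addition; incubation is 45 min at room temperature. Kinase-Glo Plus is then added and luminescence imaged. Normalized data are fitted to concentration-effect curves.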
NS1 function inh: blocks influenza NS1 protein function. Potency, µM (titrated, usually from 46.1 µM), without a hit: at the top dose activity, positive = more growth. 0.4% of 270,000 active; further: potency means the concentration at half of the fitted maximal effect; actives are rising curves; nearly all actives have a fitted effect of over 50% in size
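In this qHTS, NS1 from influenza A is expressed in budding yeast, where it slows growth. Cells are switched from glucose to 2% galactose medium (pH 6.0, -URA), treated with compound, and growth recovery is read at OD600.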
Shiga inhibitor: inhibitors of Shiga toxin in Vero cells; Vero cells, Shiga toxin protein synthesis inhibition reporter; 9.2% of 290,000 active; inhibition, % at 38.7 µM; in the data active means inhibition mostly above about 28%, no sharp cut-off; inactive means mostly below about 43%; further: 0% is about no effect
LmPK inh: LmPK (Leishmania mexicana) enzyme inhibition; AID 1721; Potency, µM (doses to about 57.5 µM), without a hit: at the highest dose activity change, negative = inhibition, most hits filed as inhibitors; 0.37% of 290,000 active; purified LmPK, Kinase-Glo ATP luminescence, 1 h; active means well fitted curve in the direction sought with a large enough effect; inconclusive means small, poorly fitted or top-dose-only effect, or another doubt; inactive means no such curve, though single readings can be large; an effect the other way counts as inactive or inconclusive; further: potency means the concentration at half of the fitted maximal effect; on the % scale 0 is the no-effect control and ±100 the full control effect
Target sequence (Q27686 whole entry, looked up): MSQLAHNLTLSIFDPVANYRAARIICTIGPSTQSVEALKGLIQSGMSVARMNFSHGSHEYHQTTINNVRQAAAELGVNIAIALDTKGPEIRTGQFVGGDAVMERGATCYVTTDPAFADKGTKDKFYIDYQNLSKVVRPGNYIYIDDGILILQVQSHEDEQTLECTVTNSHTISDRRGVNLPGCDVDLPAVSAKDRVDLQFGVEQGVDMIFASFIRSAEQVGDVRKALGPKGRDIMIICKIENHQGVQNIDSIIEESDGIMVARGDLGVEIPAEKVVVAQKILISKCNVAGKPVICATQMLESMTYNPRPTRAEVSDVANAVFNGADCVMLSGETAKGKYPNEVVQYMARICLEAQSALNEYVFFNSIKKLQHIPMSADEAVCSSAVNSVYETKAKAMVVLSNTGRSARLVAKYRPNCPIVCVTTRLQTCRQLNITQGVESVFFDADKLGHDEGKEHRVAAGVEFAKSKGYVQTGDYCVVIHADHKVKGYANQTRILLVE
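qHTS format; LmPK 0.1 nM; substrates PEP 0.5 mM and ADP 0.1 mM. One-hour room-temperature incubation, then coupled luciferase luminescence; 0.5 nM enzyme wells mark activation.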
CHX counter-2: affects protein synthesis reporter in cycloheximide counter-screen. shares compounds with Shiga inhibitor. Cycloheximide counterscreen, protein synthesis reporter, Shiga toxin assay. Potency, µM (doses to about 38.3 µM), without a hit: at the highest dose activity (activation), actives largely listed as activators. 3% of 510 active. AID 2318; further: potency means the concentration at half of the fitted maximal effect; 0% is about no effect
NS1 inh valid: validation of influenza NS1 protein function inhibitors; shares compounds with NS1 function inh; influenza NS1 function cell assay, 15-point titration; activity change, negative = inhibition, % at 32.9 µM; 1,400 tested, under 10 active; AID 492980; further: 0% is about no effect
PR8 titer: influenza virus titer reduction, NS1 project; shares compounds with NS1 function inh; 30% of 95 active; MDCK infected influenza A/PR/8/34, virus titer TCID50; active compounds read low; virus titer (log TCID50), log10 TCID50 at 5 µM; call rule not given here
An asterisk follows results filed as active; u = inconclusive; x = no result given; + = active, no number; ! = not active in a repeat; [ ] = another dose, or the depositor's remark. Shown is part of a subset that was picked to be rich in hits. Unless noted, the call rests on the fitted dose curve.

SMILES	CHX counter-1	SARS PLP yeast	Tb PYK inh	NS1 function inh	Shiga inhibitor	LmPK inh	NS1 inh valid	others
Cc1cc(C)n2c(SCC(=O)N3CCN(S(=O)(=O)c4ccc(Cl)cc4)CC3)nnc2n1	3.7	7.6%	-3.4%	10µM*	25.4	5.7%	-0.5
COc1ccc(C2C=C3CNS(=O)(=O)C3CC2OC(=O)c2ccc(C(F)(F)F)cc2)cc1 (stereo unspecified)	-10.5	x	x	x	-11.5	x	x
CC1=NN(c2ccc([N+](=O)[O-])cc2)C(=O)C1	x	x	0.1%	x	x	x	x
Cc1ccc(NC2CCCN(C(=O)CCN3CCOCC3)C2)cc1C (stereo unspecified)	2.0	2.4%	0.2%	u	-6.5	0.2%	-3.4
CCC/C(=N/NC(=O)c1ccc2c(c1)OCO2)c1cccs1	96.4*	5.3%	3.6%	u	88.7*	2.2%	-15.4
Cc1ccc(C(=O)O)cc1NC(=S)NC(=O)C(c1ccccc1)c1ccccc1	6.9	6.2%	-5.6%	u	-15.3	-4.9%	5.8
CC[C@H]1c2[nH]c3ccccc3c2C[C@@H]2C(=O)N(c3ccc(F)cc3)C(=O)N21	x	1.6%	0.5%	x	x	x	x
COC(=O)N1C2=C(c3ccccc3[C@@H]1CC(=O)Nc1ccc(Br)cc1)[C@@H]1C(=O)N(c3ccccc3)C(=O)[C@@H]1[C@H](C)C2	x	x	x	x	x	-3.1%[11.5 µM]	x
O=C(Cc1cccs1)Nc1nc(-c2ccc(F)c(F)c2)cs1	11.1	-4.8%	-21.6%	-1.1%	44.4*	-6.3%	x	CHX counter-2=4.0%
Cc1ccc(N(CC(=O)NN=C2CCN(C)CC2)S(=O)(=O)c2ccccc2)c(C)c1	-0.3	4.2%	-6.2%	4.47µM*	9.0	0.0%	27.2
Cc1nc(SCc2ccc(F)cc2)n[nH]1	8.6	2.2%	-3.8%	1.4%	40.8	5.6%	x
Cc1ccccc1OCC(=O)OCC(=O)c1ccc(OC(=O)c2ccccc2)cc1	-3.4	-1.2%	2.7%	-1.7%	18.2	2.8%	x
O=C(c1ccc(S(=O)(=O)N2CCCC2)cc1)N1CCN(c2ccccc2)CC1	0.8	2.3%	1.3%	4.47µM*	-7.4	0.2%	-32.4
CC(C)(C)c1cc(NC(=O)COC(=O)c2ccccc2O)n(-c2ccccc2)n1	x	x	-9.9%	x	x	x	x
C[C@H](O)[C@@H]1C(=O)N2CCc3c([nH]c4ccccc34)[C@@H]2C[C@@H]1N(C)C(=O)c1ccco1	x	x	-3.7%	x	x	x	x
O=C(CN1CCc2ccccc2C1)NCc1ccco1	3.4	-1.1%	-11.8%	u	14.5	-7.1%	4.3
O=C1C(c2ccncc2)=C(O)c2ccccc21	26.1*	-1.4%	-5.0%	0.251µM*	11.8	u	-3.2
O=C(NCCSc1c(-c2ccccc2)[nH]c2ccccc12)c1cc2ccccc2oc1=O	-3.6	-8.7%	-10.9%	11.2µM*	-5.2	3.6%	-3.2
C/C(N)=C(/C#N)C(=O)CSc1n[nH]c(-c2ccccc2Br)n1	46.2*	8.5%	5.1%	3.98µM*	65.7*	-0.4%	-0.5
Cc1cccc(C)c1NC(=O)C(c1ccccc1)N1CCN(c2ccc(C(F)(F)F)cn2)CC1 (stereo unspecified)	x	x	3.1%	x	x	x	x
Oc1ccc(Nc2nc(-c3ccc(O)cc3)cs2)cc1	54.2*	7.4%	-15.4%	2.82µM*	80.3*	0.8%	10.0
CN(c1ccccc1)S(=O)(=O)c1ccc2[nH]c(=O)oc2c1	-3.8	1.1%	1.9%	u	11.6	-0.7%	8.7
COC(=O)c1ccc(CSc2nnc(NCc3ccccc3)s2)o1	-3.0	-1.5%	-16.7%	14.1µM*	16.4	10.0%	u
N#CCC(=N)N1CCN(c2cccc(Cl)c2)CC1	1.3	0.8%	-3.5%	4.9%	18.1	2.4%	x
O=C1CCCC/C1=C\Nc1ccc(O)cc1	41.4*	-0.4%	-13.0%	u	64.1*	-9.3%	-9.1
SMILES	CHX counter-1	SARS PLP yeast	Tb PYK inh	NS1 function inh	Shiga inhibitor	LmPK inh	NS1 inh valid	others
CC(=O)c1cccc(NC(=O)/C(=C/c2ccco2)NC(=O)c2ccco2)c1	2.0	1.4%	-22.2%	9.4%	27.3*	-9.0%	x	CHX counter-2=6.0%
CCN(CCS(=O)(=O)c1ccc(Cl)cc1)C(=O)Nc1ccc(Cl)cc1	8.1	-1.7%	-4.4%	-7.0%	10.7	0.1%	x
CCOc1ccc2c(c1)C(c1cccs1)=NNC(c1cccnc1)=N2	9.5	1.7%	-1.8%	x	-0.5	-1.6%	x
Cc1cc(NC(=O)/C=C/c2cccc(Cl)c2)n(-c2nc3ccccc3[nH]2)n1	65.6*	14.1%	0.4%	1.78µM*	+	-6.3%	7.4
O=C(Nc1ccccc1Oc1cccnc1)C1CCCN(Cc2ccc(F)cc2)C1 (stereo unspecified)	-4.2	3.4%	3.4%	u	-12.0	-7.5%	x
O=C(Nc1ccc(OCC(F)(F)C(F)F)c(C(F)(F)F)c1)c1ccccc1	x	x	-2.7%	x	x	x	x
O=C(CSc1nnc(Cc2ccccc2)o1)Nc1ccccc1	17.5	0.0%	1.3%	-10.9%	1.7	3.5%	x
Cc1cc(C)c2c(=O)n(CC(=O)Nc3ccc(Cl)cc3)sc2n1	1.1	-17.2%	u	-107.2%	18.4	-22.5%	x
Cc1ccc(C(=O)O)cc1N1CCCC1=O	-1.7	0.6%	5.0%	7.1%	-1.8	0.6%	x
CCCC12C(=O)C(C)(C(c3ccccc3)=C1c1ccccc1)C1C(=O)N(c3ccc(C)cc3)C(=O)C12 (stereo unspecified)	-1.2	8.7%	-10.6%	10µM*	17.1	3.1%	-25.9	PR8 titer=6.5*
CCOC(=O)N1CCN(S(=O)(=O)c2ccc(C(=O)NNc3nc4c(C)cc(C)cc4s3)cc2)CC1	5.2	u	-11.9%	3.98µM*	42.8*	-1.3%	u	CHX counter-2=-5.3%
COc1cccc(Nc2c3c(nc4nncn24)CCC3)c1	x	x	0.7%	x	x	x	x
CC(C)(C)c1nnc2sc(SCC(=O)c3ccc(Cl)cc3)nn2c1=O	-0.3	-5.3%	-3.8%	11.2µM*	2.1	1.9%	26.1	PR8 titer=8.5
